According to PubChem BioAssay (NCATS):
Inconclusive results are not listed. The source made the active and inactive calls. The call rests on the fitted dose curve; in most records, active means well fitted curve in the direction sought with a large enough effect; inconclusive means small, poorly fitted or top-dose-only effect, or another doubt; inactive means no such curve, though single readings can be large; an effect the other way counts as inactive or inconclusive.

What was measured:
[1] = target: ATP-dependent 6-phosphofructokinase (Trypanosoma brucei brucei) (UniProt O15648); assay: qHTS Assay to Find Inhibitors of T. brucei phosphofructokinase: hit validation (AID 492961);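 further: luminescence reports ADP formed as PFK phosphorylates fructose-6-phosphate with ATP; on the % scale 0 is the no-effect control and ±100 the full control effect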
Outline: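 ADP-Glo luminescence read-out of ADP formed by 1.25 nM PFK from 0.1 mM ATP and 0.5 mM F6P (TEA pH 8.0, 45 min, RT). Compounds titrated; activity normalized to no-enzyme and full-enzyme controls.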

[2] = qHTS profiling for inhibitors of Plasmodium falciparum proliferation (AID 504749);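 further: 0% = DMSO vehicle and full inhibition = artemisinin control; nearly all actives have a fitted effect of over 60% in size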; details: P. falciparum in erythrocytes, SYBR Green DNA, 72 h, at 28.7 µM (top of the series)
Outline: (§1)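 Three-day growth assay of blood-stage parasites in erythrocytes (0.3% parasitemia, 2.5% hematocrit) at 37 C, 5% CO2, quantified by SYBR Green DNA staining after overnight detergent lysis.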

3D7 = assay: as above; details: P. falciparum in erythrocytes, SYBR Green DNA, 72 h; series mostly up to 28.7 µM
Outline: as §1

AA1029 = assay: as above; details: P. falciparum in erythrocytes, SYBR Green DNA, 72 h; series mostly up to 28.7 µM
Outline: as §1

AS120 = assay: as above; details: P. falciparum in erythrocytes, SYBR Green DNA, 72 h; series mostly up to 28.7 µM
Outline: as §1

ATS189 = assay: as above; details: P. falciparum in erythrocytes, SYBR Green DNA, 72 h; series mostly up to 28.7 µM
Outline: as §1

C2A = assay: as above; details: P. falciparum in erythrocytes, SYBR Green DNA, 72 h; series mostly up to 28.7 µM
Outline: as §1

CP185 = assay: as above; details: P. falciparum in erythrocytes, SYBR Green DNA, 72 h; series mostly up to 28.7 µM
Outline: as §1

CP191 = assay: as above; details: P. falciparum in erythrocytes, SYBR Green DNA, 72 h; series mostly up to 28.7 µM
Outline: as §1

CP192 = assay: as above; details: P. falciparum in erythrocytes, SYBR Green DNA, 72 h; series mostly up to 28.7 µM
Outline: as §1

CP194 = assay: as above; details: P. falciparum in erythrocytes, SYBR Green DNA, 72 h; series mostly up to 28.7 µM
Outline: as §1

CP211 = assay: as above; details: P. falciparum in erythrocytes, SYBR Green DNA, 72 h; series mostly up to 28.7 µM
Outline: as §1

CP217 = assay: as above; details: P. falciparum in erythrocytes, SYBR Green DNA, 72 h; series mostly up to 28.7 µM
Outline: as §1

CP237 = assay: as above; details: P. falciparum in erythrocytes, SYBR Green DNA, 72 h; series mostly up to 28.7 µM
Outline: as §1

CP238 = assay: as above; details: P. falciparum in erythrocytes, SYBR Green DNA, 72 h; series mostly up to 28.7 µM
Outline: as §1

CP247 = assay: as above; details: P. falciparum in erythrocytes, SYBR Green DNA, 72 h; series mostly up to 28.7 µM
Outline: as §1

CP252 = assay: as above; details: P. falciparum in erythrocytes, SYBR Green DNA, 72 h; series mostly up to 28.7 µM
Outline: as §1

CP286 = assay: as above; details: P. falciparum in erythrocytes, SYBR Green DNA, 72 h; series mostly up to 28.7 µM
Outline: as §1

Dd2 = assay: as above; details: P. falciparum in erythrocytes, SYBR Green DNA, 72 h; series mostly up to 28.7 µM
Outline: as §1

P94_40 = assay: as above; details: P. falciparum in erythrocytes, SYBR Green DNA, 72 h; series mostly up to 28.7 µM
Outline: as §1

Sequence of ATP-dependent 6-phosphofructokinase (Trypanosoma brucei brucei) (O15648 whole entry, looked up): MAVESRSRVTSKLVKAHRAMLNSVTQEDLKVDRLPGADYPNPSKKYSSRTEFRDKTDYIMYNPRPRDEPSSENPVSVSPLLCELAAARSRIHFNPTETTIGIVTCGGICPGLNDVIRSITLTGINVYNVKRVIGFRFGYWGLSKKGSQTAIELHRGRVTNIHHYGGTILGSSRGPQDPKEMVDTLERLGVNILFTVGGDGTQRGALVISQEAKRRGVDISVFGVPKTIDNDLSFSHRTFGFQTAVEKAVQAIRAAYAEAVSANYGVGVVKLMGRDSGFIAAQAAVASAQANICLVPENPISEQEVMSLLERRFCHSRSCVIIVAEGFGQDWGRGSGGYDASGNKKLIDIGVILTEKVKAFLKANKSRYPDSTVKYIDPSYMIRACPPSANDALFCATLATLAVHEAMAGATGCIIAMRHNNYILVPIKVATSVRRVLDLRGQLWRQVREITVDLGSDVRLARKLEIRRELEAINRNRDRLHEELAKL

CC1OC(OC2CCC3(C)C(CCC4C3CC(O)C3(C)C(C5=CC(=O)OC5)CCC43O)C2)CC(O)C1OC1CC(O)C(OC2CC(O)C(OC3OC(CO)C(O)C(O)C3O)C(C)O2)C(C)O1 (stereo not given)
inactive: Potency [1] | activity, negative = inhibition ([2]; parasite line A) 13.2% | activity, negative = inhibition ([2]; parasite line B) -5.12% | Potency (3D7) | Potency (AA1029) | Potency (AS120) | Potency (ATS189) | Potency (C2A) | Potency (CP185) | Potency (CP191) | Potency (CP192) | Potency (CP194) | Potency (CP211) | Potency (CP217) | Potency (CP237) | Potency (CP238) | Potency (CP247) | Potency (CP252) | Potency (CP286) | Potency (Dd2) | Potency (P94_40)

CCCCCCCCCCCCCCCC(=O)OC[C@H](O)[C@H]1OC[C@@H](O)[C@@H]1O
inactive: Potency [1] | activity, negative = inhibition ([2]; parasite line A) -0.407% | activity, negative = inhibition ([2]; parasite line B) -6.82% | Potency (3D7) | Potency (AA1029) | Potency (AS120) | Potency (ATS189) | Potency (C2A) | Potency (CP185) | Potency (CP191) | Potency (CP192) | Potency (CP194) | Potency (CP211) | Potency (CP217) | Potency (CP237) | Potency (CP238) | Potency (CP247) | Potency (CP252) | Potency (CP286) | Potency (Dd2) | Potency (P94_40)

O=C(O)CC(O)CC(O)/C=C/c1c(C2CC2)nc2ccccc2c1-c1ccc(F)cc1 (stereo not given)
inactive: Potency [1] | activity, negative = inhibition ([2]; parasite line A) 5.32% | activity, negative = inhibition ([2]; parasite line B) -2.35% | Potency (3D7) | Potency (AA1029) | Potency (AS120) | Potency (ATS189) | Potency (C2A) | Potency (CP185) | Potency (CP191) | Potency (CP192) | Potency (CP194) | Potency (CP211) | Potency (CP217) | Potency (CP237) | Potency (CP238) | Potency (CP247) | Potency (CP252) | Potency (CP286) | Potency (Dd2) | Potency (P94_40)

CC1(C)OC[C@@H]2O[C@@]3(C(=O)O)OC(C)(C)O[C@@H]3[C@@H]2O1
inactive: Potency [1] | activity, negative = inhibition ([2]; parasite line A) 1.64% | activity, negative = inhibition ([2]; parasite line B) 11.5% | Potency (3D7) | Potency (AA1029) | Potency (AS120) | Potency (ATS189) | Potency (C2A) | Potency (CP185) | Potency (CP191) | Potency (CP192) | Potency (CP194) | Potency (CP211) | Potency (CP217) | Potency (CP237) | Potency (CP238) | Potency (CP247) | Potency (CP252) | Potency (CP286) | Potency (Dd2) | Potency (P94_40)

NC(=O)C1CC2(NC(=O)NC2=O)c2cc(F)ccc2O1 (stereo not given)
inactive: Potency [1] | activity, negative = inhibition ([2]; parasite line A) 9.13% | activity, negative = inhibition ([2]; parasite line B) 7.45% | Potency (3D7) | Potency (AA1029) | Potency (AS120) | Potency (ATS189) | Potency (C2A) | Potency (CP185) | Potency (CP191) | Potency (CP192) | Potency (CP194) | Potency (CP211) | Potency (CP217) | Potency (CP237) | Potency (CP238) | Potency (CP247) | Potency (CP252) | Potency (CP286) | Potency (Dd2) | Potency (P94_40)
